Pf growth 48h: P. falciparum growth inhibition at 48 hours (one generation) | P. falciparum luciferase growth in erythrocytes, 48 h | Potency, µM (series often up to 28.7 µM), inactives show at the highest dose activity change, negative = inhibition, most hits filed as inhibitors | 310,000 compounds, 5.9% hits | AID 504832; further: on the % scale 0 is the no-effect control and ±100 the full control effect
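Cell-based growth assay: transgenic P. falciparum expressing firefly luciferase, cultured in red cells within RPMI 1640 containing 0.5% w/v Albumax, 24 mM bicarbonate and gentamycin. A drop in luciferase activity indicates inhibition.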
SARS PLP yeast: blocks SARS-CoV papain-like protease in a yeast assay | S. cerevisiae expressing SARS-CoV PLpro, growth rescue | Potency, µM (highest dose often 32.9 µM), inactives show at the highest dose activity, positive = growth rescue, actives largely listed as activators | 330,000 compounds, 0.19% hits | AID 485353; calls by dose curve; further: 0% is about no effect; nearly all actives have a fitted effect of over 55% in size
AMA1 RON2 block: inhibitors of Plasmodium falciparum AMA1-RON2 interaction; AID 720542; 360,000 compounds, 0.2% hits; AlphaScreen AMA1-biotinylated RON2 peptide binding; Potency, µM (series often up to 58.2 µM), for inactives: at the highest dose activity change, negative = inhibition, most hits filed as inhibitors;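 further: 0% = vehicle wells and -100% = peptide control; nearly all actives have a fitted effect of over 45% in size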
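AMA1 (3D7) with his tag at 25 nM final met compounds first, then biotinylated RON2 peptide at 25 nM; detection used donor plus acceptor beads, 10 µg/mL apiece, read by AlphaScreen after 30 min at room temperature.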
Pf growth 96h: P. falciparum growth inhibition at 96 hours; 320,000 compounds, 6.9% hits; Potency, µM (doses to about 28.7 µM), without a hit: top-dose activity change, negative = inhibition, hits mostly inhibitors; P. falciparum luciferase reporter growth, 96 h; further: on the % scale 0 is the no-effect control and ±100 the full control effect
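P. falciparum expressing integrated firefly luciferase, in erythrocytes at 2% hematocrit, 0.05% parasitemia, incubated with compounds 96 h at 37 C, 5% CO2. Growth inhibition read as loss of luminescence; two-generation exposure targets delayed-death apicoplast inhibitors.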
HCV inh: inhibitors of hepatitis C virus infection; Huh7.5.1 HCVcc-Cre infection, luciferase reporter, 44 h; Potency, µM (doses to about 41.8 µM), for the others: top-dose activity change, negative = inhibition, most hits filed as inhibitors; 340,000 compounds, 3.4% hits; AID 651820; further: on the % scale 0 is the no-effect control and ±100 the full control effect
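Cells (1,000/well) were plated 4 h before compound, then infected with HCVcc-Cre virus (~0.5 moi). After 44 h further culture, infection was read as luciferase luminescence following a 15 min substrate incubation at room temperature.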
NS1 inh: blocks influenza NS1 protein function; Potency, µM (highest dose often 46.1 µM), inactives show top-dose activity, positive = more growth; 270,000 compounds, 0.4% hits; calls by dose curve; further: actives are rising curves; nearly all actives have a fitted effect of over 50% in size
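Read-out: OD600 growth recovery of NS1-expressing budding yeast. Cells grown overnight at 30C in -URA glucose medium, washed, resuspended and diluted 1:100 in 2% galactose assay medium, pH 6.0. Same strain lacking NS1 served as positive control.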
Starred values were filed as active, the others as inactive; ? = inconclusive; . = not tested or not shown; [ ] = remark or other dose. Only some compounds are listed: those with a hit (about 12% of all), similar ones and a draw of the others. Unless noted, the call rests on the fitted dose curve; in most records, active means well fitted curve in the direction sought with a large enough effect; inconclusive means small, poorly fitted or top-dose-only effect, or another doubt; inactive means no such curve, though single readings can be large; an effect the other way counts as inactive or inconclusive. Potency means the concentration at half of the fitted maximal effect.

SMILES	Pf growth 48h	SARS PLP yeast	AMA1 RON2 block	Pf growth 96h	HCV inh	NS1 inh
CCOc1cc(C(=O)OC(C(=O)NC(=O)NC)c2ccccc2)ccc1OCC(=O)N1CCOCC1 (configuration not stated)	.	-18.3%	-2.3%	.	-18.7%	.
O=C(O)CN1C(c2ccccc2)=Nc2ccc(Br)cc2C1c1ccccc1 (configuration not stated)	-26.9%	0.2%	1.9%	-0.1%	-0.4%	-3.2%
CCN1CCN(c2cc(-c3ccccc3)nc3cc(-c4cccc(F)c4)nn23)CC1	?	10.6%	0.2%	11.7µM*	?	-11.0%
O=c1c2ccccc2n(CC(O)CN2CCCCC2)c2ccccc12 (configuration not stated)	?	0.1%	23.0%	?	?	8.7%
CCCCOc1ccc(C2C(C(=O)c3ccc(C)o3)=C(O)C(=O)N2Cc2ccco2)cc1 (configuration not stated)	-0.8%	-2.9%	.	?	.	?
CC(C)(C)c1ccc(CCC2OCC(C[N+]3(C)CCOCC3)O2)cc1 (configuration not stated)	?	-0.1%	-1.4%	2.62µM*	9.2%	0.2%
Cc1sc2nc(C3CC3)nc(SCC(=O)N3c4ccccc4CC3C)c2c1C (configuration not stated)	?	-3.6%	10.4%	47.9%	11.2µM*	3.3%
COc1ccc(-c2cc(C(F)F)n3ncc(C(=O)Nc4ccc(C(=O)N5CCOCC5)cc4)c3n2)cc1	?	-0.3%	-1.4%	43.7%	-12.9%	0.9%
CCOc1cc(/C=C(\C#N)C(=O)NCc2cccnc2)ccc1O	-11.5%	0.8%	-4.3%	-50.4%	8.5%	.
O=C(Nc1cccn(Cc2c(Cl)cccc2Cl)c1=O)c1ccccc1Cl	?	-14.3%	11.7%	?	?	10.5%
O=C(Nc1ccccc1C(=O)N1CCCCC1)c1cc(F)c(F)cc1Cl	-12.2%	0.1%	2.9%	101.0%	-15.1%	12.0%
Cn1cc(CNCc2cn[nH]c2-c2ccc(F)cc2)c(-c2ccc3c(c2)OCCO3)n1	14.9%	-0.9%	-1.3%	-4.6%	1.9%	4.5%
CC[C@@H]1C=C(C)C[C@H](C)C[C@H](OC)[C@H]2O[C@@](O)(C(=O)C(=O)N3CCCC[C@H]3C(=O)O[C@H](/C(C)=C/[C@@H]3CC[C@@H](O)[C@H](OC)C3)[C@H](C)[C@@H](O)CC1=O)[C@H](C)C[C@@H]2OC	2.33µM*	-38.0%	.	2.62µM*	0.6%[8.37 µM]	-26.6%
COc1ccc(CC(=O)Nc2nnc(SCc3ccccc3)s2)cc1S(=O)(=O)N1CCOCC1	-26.0%	5.5%	-0.7%	.	?	18.5%
O=C(c1n[nH]c2ccccc12)N1CCN(S(=O)(=O)c2ccc(Cl)cc2)CC1	2.08µM*	2.8%	-1.5%	?	-3.5%	.
O=C(CCn1c(=O)c2cccn2c2ccc(F)cc21)NCCc1ccccc1	-8.5%	2.4%	-2.0%	3.3%	10µM*	-4.3%
O=C(C1CCC1)N1CCC(c2nc3c(nnn3Cc3c(F)cccc3Cl)c(=O)[nH]2)CC1	13.1µM*	-2.7%	4.9%	56.2%	11.7%	-2.1%
Cc1ccc(C2C(C(=O)c3sc(C)nc3C)=C(O)C(=O)N2CCN(C)C)o1 (configuration not stated)	9.2%	2.4%	8.4%	5.86µM*	8.2%	1.8%
Cc1cc2cc(CNC(=O)COc3ccccc3)ccc2n1C	-0.6%	-0.2%	-12.4%	-1.9%	3.0%	?
Cc1ccc(S(=O)(=O)N(C)C[C@@H]2Oc3ccc(NC(=O)CCC(F)(F)F)cc3CC(=O)N([C@@H](C)CO)C[C@@H]2C)cc1	.	-1.5%	4.5%	.	?	.
Cc1ccc(NC(=O)CCN2CCN(C/C=C/c3ccccc3)CC2)cc1	?	-10.6%	5.2%	.	?	-8.7%
C=CCN(CC=C)c1cnn(-c2nc3ccccc3[nH]2)c(=O)c1Cl	-22.0%	-6.8%	-7.7%	.	-1.5%	-90.5%
O=C(Cn1c(=O)n(CC(=O)NCc2ccccc2)c2ccccc21)NCc1ccccc1	-13.3%	-1.1%	-9.5%	25.7%	7.08µM*	2.2%
COc1ccc(OC)c(NC(=O)C2CCN(S(=O)(=O)c3ccc4c(c3)CC(C)N4C(C)=O)CC2)c1 (configuration not stated)	?	-4.6%	-9.8%	14.7µM*	-16.4%	12.5%
CCCNC(=O)Cn1c(=O)n(C)c2ccccc21	-1.2%	0.5%	-13.5%	-19.7%	16.8%	11.8%
SMILES	Pf growth 48h	SARS PLP yeast	AMA1 RON2 block	Pf growth 96h	HCV inh	NS1 inh
Cc1ccc(C(=O)NCC(c2ccc(F)cc2)N2CCOCC2)s1 (configuration not stated)	.	3.4%	1.8%	.	10.5%	.
O=C(NNS(=O)(=O)c1ccccc1)c1ccc([N+](=O)[O-])cc1	17.6%	.	23.6%	14.7µM*	-7.9%	5.4%
COc1ccc2c3c(c(=O)oc2c1)C1O[C@](c2ccsc2)(Cc2cc(C#N)ccc21)O3	?	7.6%[6.58 µM]	.	26.7%[5.75 µM]	.	23.2%
CC(Sc1ccccc1)C(=O)NCC(c1ccco1)N1CCCCC1 (configuration not stated)	?	-3.2%	28.1%	?	?	.
CCOC(=O)C1(CCOc2ccccc2)CCN(Cc2cc(OC)c(O)c(OC)c2)CC1	?	-0.3%	-5.4%	-27.6%	-24.0%	8.8%
Cc1cc(NC(=O)CN2C(=O)NC(c3ccccc3)(c3ccc(C)c(C)c3)C2=O)no1 (configuration not stated)	?	-0.1%	-1.2%	4.15µM*	?	.
COc1ccc(C2(c3ccc(OC)cc3)NC(=O)N(CC(=O)Nc3ccccc3C(F)(F)F)C2=O)cc1	?	-2.3%	4.2%	11.7µM*	?	4.3%
CCC1(CC)Cc2ccccc2C(C2=C(O)CC(C)(C)CC2=O)=N1	-21.6%	20.8%	-6.7%[11.6 µM]	?	1.6%	10.6%
CC1(C)[C@@H]2CC[C@@]1(C)C(=O)C2	-5.4%	.	.	11.3%	.	.
O=C(NC(=S)NNC(=O)c1ccc(Cl)cc1Cl)c1cccnc1	0.4%	-23.3%	61.8%	?	14.1%	-13.2%
CCN(CC(=O)Nc1cc(Cl)ccc1C)C(=O)Cc1sc(C)nc1-c1ccc(F)cc1	?	-5.5%	-13.8%	4.65µM*	-29.1%[8.37 µM]	.
Cc1nc(C(=O)O)nn1-c1cc(Cl)ccc1Cl	10.7%	0.0%	-10.5%	25.0%	6.6%	-4.3%
CC(C)c1ccc(C(=O)N2CCCCC2c2cc(C(=O)NCc3cccnc3)no2)cc1 (configuration not stated)	.	.	-0.2%	.	.	.
O=C(CC(=O)Nc1cccc(Cl)c1Cl)Nc1cccc(Cl)c1Cl	.	-0.6%	2.3%	-6.1%	-2.0%	-1.9%
COc1ccc(NC(=O)N2C[C@H]3CON(C)[C@H]3C[C@H]2c2ccc(N3CCCCC3)cc2)cc1	.	.	-7.4%	.	.	.
COc1ccc(-c2sc3ccc(OC)cc3c2C#Cc2cncn2C)cc1	.	-8.9%	-1.1%	.	2.82µM*	.
CC(C)(C)c1ccc(-c2cn(-c3ccc(Br)cc3)c3[n+]2CCCS3)cc1	2.62µM*	-0.4%	8.6%	?	?	.
COCCCNC(=S)N1CCN(C(c2ccccc2)c2ccccc2)CC1	13.1µM*	13.8%	-20.5%	-7.6%	.	-9.2%
O=[N+]([O-])c1cccc(-c2nc(-c3ccccc3)c(-c3cccs3)[nH]2)c1	?	-1.2%	-1.6%	?	-12.0%	13.4%
Cc1cccc2c1CC(C)(C)N=C2C1=C(O)CC(C)(C)CC1=O	?	-3.1%	10.1%	13.1µM*	1.9%	3.4%
CCN1CCN(C(=O)Cn2cnc3sc(C)c(S(=O)(=O)N4CCN(c5ncccn5)CC4)c3c2=O)CC1	3.0%	0.7%	-8.4%	-24.3%	15.4%	.
CC(=O)c1cccc(NC(=O)CSc2ccc(-c3ccco3)nn2)c1	-10.2%	-6.5%	-13.4%	-22.9%	?	17.2%

Screens: PubChem, National Center for Advancing Translational Sciences (NCATS)
